# Results: PubChem BioAssay (NCATS)
# Inconclusive results are not listed. The source made the active and inactive calls. Calls come from the whole dose curve; as a rule, active = well fitted inhibition curve with a large enough effect; inconclusive = small, poorly fitted or top-dose-only effect; inactive = no such curve, though single readings can be large or run the other way. Where a SMILES comes first, the peptide text is derived from it.
# Assay: Primary qHTS for inhibitors of nuclear receptor binding SET domain protein 2 (NSD2) in an RCH-ACV wild type WT cells (2C) (AID 1645877); note: nearly all actives have a fitted effect of over 70% in size
# Conditions: RCH-ACV (leukaemia line) NSD2 WT (2C) viability, CellTiter-Glo, 72 h; series mostly up to 44.9 µM; activity change, negative = cell killing: at the top concentration
# % is set by controls: 0 for no effect and ±100 for the full control effect; potency is the fitted concentration of half-maximal effect.
Structure (SMILES),"activity change, negative = cell killing",Potency,outcome
COc1cc(C(=O)NC2CCCNC2)cc(OC)c1OC (centres undefined),-8.52% (inactive),,
CC(=O)N(c1onc(C)c1C)S(=O)(=O)c1ccc(N)cc1,-14.5% (inactive),,
C[C@@H]1C[C@H]2[C@@H]3CCC4=CC(=O)C=C[C@]4(C)[C@@]3(F)[C@@H](O)C[C@]2(C)[C@@]1(O)C(=O)COC(=O)c1ccncc1,-82.2% (inactive),,
CN(C)CCN1CCN(c2cccc(Cl)c2)C1=O,9.66% (inactive),,
CCCCCCCCCCCCCCCCCCN(C)C,1.95% (inactive),,
O=C(CCCl)NCc1ccccc1,6.95% (inactive),,
Nc1ncnc2c1ncn2Cc1c(F)cccc1Cl,-4.21% (inactive),,
O=C(O)C(=O)Nc1cccc(-c2nn[nH]n2)c1,,inactive,
CC1CC(=O)NN=C1c1ccc(NCC(C)(C)NCC(O)COc2cc(Cl)ccc2C#N)cc1 (centres undefined),-19.4% (inactive),,
O=C(Nc1ccc(Cl)cc1)Nc1ccc(Cl)c(C(F)(F)F)c1,,2.99 µM (active),
COC(=O)CCCCC(CCSS/C(CCO)=C(\C)N(C=O)Cc1cnc(C)nc1N)SC(C)=O (centres undefined),-4.07% (inactive),,
CCN1CCN(C(=O)N[C@@H](C(=O)N[C@@H]2C(=O)N3[C@@H]2SC(C)(C)[C@H]3C(=O)O)c2ccccc2)C(=O)C1=O,,,inactive
N#Cc1cc(NC(=O)C(=O)O)c(Cl)c(NC(=O)C(=O)O)c1,7.05% (inactive),,
CNC(=O)c1c(I)c(NC(C)=O)c(I)c(C(=O)O)c1I,-3.44% (inactive),,
O=C(CO)[C@@H](O)[C@H](O)[C@@H](O)CO,,,inactive
CN(CC1(C)CCCO1)S(=O)(=O)c1ccc(Cl)c(S(N)(=O)=O)c1 (centres undefined),0.658% (inactive),,
CC(=O)Nc1c(I)c(NC(C)=O)c(I)c(C(=O)O)c1I,7.48% (inactive),,
O=C1[C@@H]2[C@H]3CC[C@H](C3)[C@@H]2C(=O)N1CCCCN1CCN(c2ncccn2)CC1,,,inactive
CC(C(O)c1ccccc1)N(C)CCOC(c1ccccc1)c1ccccc1 (centres undefined),,16.3 µM (active),
NC(=O)COCCN1CCN(C(c2ccccc2)c2ccc(Cl)cc2)CC1 (centres undefined),-10.5% (inactive),,

Structure (SMILES),"activity change, negative = cell killing",Potency,outcome
C[C@H]1C[C@H]2[C@@H]3CCC4=CC(=O)C=C[C@]4(C)[C@H]3C(=O)C[C@]2(C)[C@@]1(O)C(=O)CO,,,inactive
O=C(O)CCCC[C@@H]1SC[C@@H]2NC(=O)N[C@@H]21,5.54% (inactive),,
C#CC(C)(CC)OC(=O)c1ccccc1C(=O)O (centres undefined),,,inactive
COC(=O)/C=C\C(=O)OC,,,inactive
Nc1ccc2c(c1)CN1C(=O)c3ccccc3C1=N2,,8.2 µM (active),
CN1C(=O)CC(C)(c2ccccc2)C1=O (centres undefined),-8.06% (inactive),,
O=C(CCCCC(=O)Nc1c(I)cc(I)c(C(=O)O)c1I)Nc1c(I)cc(I)c(C(=O)O)c1I,-10.3% (inactive),,
CC(=O)N[C@@H](CO)C(=O)N[C@@H](CC(=O)O)C(=O)N[C@@H](CCCCN)C(=O)N1CCC[C@H]1C(=O)O (Ac-SDKP-OH),,,inactive
O=[N+]([O-])c1nccn1CO[C@@H](CO)[C@H](O)CO,-5.86% (inactive),,
CCCCCN(CCCOC)C(=O)C(CCC(=O)O)NC(=O)c1ccc(Cl)c(Cl)c1 (centres undefined),,,inactive
COC(=O)c1cc(Cl)c(NC(C)=O)cc1OC,,,inactive
CCCCCOc1ccccc1/C(=C\SC)n1ccnc1,,13.3 µM (active),
O=C(O)c1ccc(OCCN2CCCCC2)cc1,5.23% (inactive),,
CN1C(=O)c2ccccc2C1=O,1.1% [at 91.9 µM] (inactive),,
CC(C)OP(=O)(CP(=O)(OC(C)C)OC(C)C)OC(C)C,,,inactive
Cc1ccc2c(Cl)cc(Cl)c(O)c2n1,,,inactive
O=C1CC2(CCCC2)CC(=O)N1CCNCC1COc2ccccc2O1 (centres undefined),-4.89% (inactive),,
Cn1c(=O)c2c(ncn2CC(=O)O)n(C)c1=O,7.3% (inactive),,
Cc1ccc(/C=N/n2c(-c3ccccc3)csc2=S)cc1,-5.74% (inactive),,
